The values that follow come from PubChem BioAssay AID1240 (Sanford-Burnham Center for Chemical Genomics, 2008).

Out of some 50,000 compounds screened, about 800 (1.6%) showed an effect of 50% or more. Shown is part of a subset that was picked to be rich in strong results.

In this test the target is Bcl-2-like protein 10 (Homo sapiens) (UniProt Q9HD36). Kind of test: Phenotype converters, Bcl-B/TR3 peptide binding displacement, primary biochemical FP (AID 1240).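 Further: 0% = Bcl-B with tracer peptide and DMSO and 100% = tracer peptide lacking Bcl-B.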 Particulars: GST-Bcl-B / FITC-TR3 peptide fluorescence polarization; stronger effect = higher value; compound at 3.75 mg/L. (Polarisation of emitted light reports the rotation of a fluorescent probe.)
Bcl-2-like protein 10 (Homo sapiens), sequence (Q9HD36 whole entry, looked up): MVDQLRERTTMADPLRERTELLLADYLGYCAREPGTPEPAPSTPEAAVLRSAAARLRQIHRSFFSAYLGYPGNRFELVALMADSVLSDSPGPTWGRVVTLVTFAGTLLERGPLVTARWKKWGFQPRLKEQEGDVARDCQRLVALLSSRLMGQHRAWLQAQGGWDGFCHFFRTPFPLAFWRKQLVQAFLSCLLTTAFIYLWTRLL
Turning to `O=C1c2cccc3cccc(c23)C(=O)N1/N=C/c1ccco1`, the displacement was found to be 25.1%. Take `O=c1[nH]c(=S)[nH]c(O)c1C=Nc1cc(Cl)ccc1O`: the displacement was determined as 3.2%.

Take `COc1cc(/C=C2/C=C(c3ccccc3)OC2=O)ccc1C`: the displacement is -4.5%. As to `COc1ccc(N=Cc2c(O)n(-c3ccccc3OC)c(=O)[nH]c2=O)cc1`, the displacement was determined as 9.4%. Consider `CCOc1cc(/C=C2/SC(=S)NC2=O)ccc1OC`, for which the displacement is 119%. As for `COc1ccc(N2C(=O)/C(=C/c3ccc(-c4ccc(C(=O)O)cc4)o3)C(=O)NC2=S)cc1`, the displacement was -28.2%. Regarding `O=C(Nc1ccc(Cl)c(Cl)c1)c1cc([N+](=O)[O-])ccc1N1CCCCC1`, the displacement was 14%.

In the case of `O=C(Nc1c(C(=O)N2CCC(Cc3ccccc3)CC2)cnn1-c1ccccc1)c1ccccc1F`, the displacement amounted to 88.9%. For the compound `CC(=NCc1ccccc1)c1c(C)[nH]n(-c2nc3ccccc3s2)c1=O`, the displacement came to 12.2%.

For the compound `Cn1c(/C=C/c2ccc([N+](=O)[O-])cc2)nc2ccccc2c1=O`, the displacement is 2.9%. As for `O=C(Cn1c2ccccc2c(=O)c2ccccc21)N/N=C/c1cc([N+](=O)[O-])ccc1N1CCCC1`, the displacement came out at 73.6%. As for `O=C1/C(=C/c2cccc3ccccc23)SC(=S)N1Cc1ccco1`, the displacement amounted to 79.2%. For the compound `CC(=O)Nc1ccc(I)cc1C`, the displacement worked out at -5%. For `COc1ccc(N2C(=O)/C(=C\c3cc(OC)ccc3OC)SC2=S)cc1` the value was 28.3%; for `Cc1nc(-c2ccccc2)c2c(=O)cc[nH]c2n1`, 15.4%; for `COc1ccc(/C=C2\SC(=S)N(CCC(=O)Nc3ccccc3C)C2=O)cc1OC`, 15.4%. For the compound `COc1ccc(N2C(=O)/C(=C/c3ccc(OC)c(OC)c3)SC2=S)cc1`, the displacement is 6.5%. Take `O=C(Nc1ccc2c(c1)OCO2)C(=O)Nc1ccc2c(c1)OCO2`: the displacement worked out at 21.3%. In the case of `O=C(/C=C/Nc1ccccn1)c1ccc(Br)cc1`, the displacement turned out to be 3%. Turning to `Cc1ccc(-c2nc3s/c(=C\c4cn(-c5ccccc5)nc4-c4ccccc4)c(=O)n3n2)cc1`, the displacement amounted to 8.5%. Consider `N#C/C(=C\c1ccc(-c2ccc(Cl)cc2)o1)C(=O)Nc1ccccc1O`, for which the displacement was -1%. For `COCCCNC(=O)/C(=C/c1ccc(-c2ccc(Br)cc2)o1)NC(=O)c1ccccc1` the value was -6.6%; for `CN1C(=O)NC(=O)/C(=C/c2ccc(-c3ccc(Cl)cc3)o2)C1=O`, 37%. Take `CCCC(C)NS(=O)(=O)c1ccccc1[N+](=O)[O-]` (configuration not stated): the displacement was determined as 3%. Take `C=CCN1C(=O)/C(=C\c2cn(CCOc3cccc(OC)c3)c3ccccc23)SC1=S`: the displacement was 91.7%.

For the compound `Cc1cccc(C(=O)Oc2ccc(/C=C3/N=C(c4ccccc4)OC3=O)cc2)c1`, the displacement is 0.5%. For the compound `CCOC(=O)c1ccc(-c2ccc(/C=C3/SC(N)=NC3=O)o2)cc1`, the displacement was -27.3%. In the case of `CC1(C)Oc2ccc3ccc(=O)oc3c2/C(=C/N2CCOCC2)C1=O` it was -5.9%. With `Cc1ccsc1/C=C1\SC(=S)N(c2ccccc2)C1=O`, the displacement came to 126%. In the case of `COc1ccc([N+](=O)[O-])cc1-c1ccc(/C=C(/C#N)C(=O)Nc2cccc(Br)c2)o1`, the displacement worked out at 7.6%.

With `C=CCN(CC=C)C(=O)COc1ccc(Cl)cc1`, the displacement was -5.1%. In the case of `COc1cc(/C=C(\C#N)c2nc3ccc(C)cc3[nH]2)cc(OC)c1OC(C)=O`, the displacement turned out to be -4.6%. As for `CC1=NN(c2cccc(Cl)c2)C(=O)/C1=C/C=C/c1cccc([N+](=O)[O-])c1`, the displacement was 13.6%.

For the compound `O=c1cc(=O)n(-c2ccccc2)c2ccccc12`, the displacement was -0.3%.

As to `Cc1cccc(C(=O)Nc2ccc3oc(-c4ccc(N(C)C)cc4)nc3c2)c1`, the displacement is 35.7%. Take `COc1ccc(N/C(C)=C/C(=O)c2ccc(Cl)cc2)c(OC)c1`: the displacement was found to be 0.8%. Consider `Cc1cc(=O)c2c(C)nc(-c3ccccc3)nc2[nH]1`, for which the displacement worked out at 31.5%. Regarding `O=C1NC(=O)N(c2ccccc2)C(=O)/C1=C\c1ccc(-c2ccccc2Cl)o1`, the displacement is 42.6%. For `CSc1ccc(/C=C(\NC(=O)c2ccc(C)cc2)C(=O)Nc2cccc(C)c2)cc1` the value was -2.7%. As for `CCc1ccc(OCC(=O)Nc2ccc(-c3nc4cc(C)c(C)cc4o3)c(O)c2)cc1`, the displacement is 118%.

For `CN1CCN(Cc2c(O)ccc3cc(-c4nc5ccccc5[nH]4)c(=O)oc23)CC1`, the displacement came to 125%. In the case of `Cc1cc(/C=C2\NC(=O)NC2=O)c(C)n1-c1ccc(N(C)C)cc1`, the displacement is 3.4%. For the compound `COc1ccc(CNC(=O)CN(c2c(C)n(C)n(-c3ccccc3)c2=O)S(=O)(=O)c2ccccc2)cc1`, the displacement was -6.2%.

For `O=C1c2ccccc2C(=O)C12OC(c1ccc(Br)cc1)C1(C(=O)c3ccccc3C1=O)C2c1ccc(F)cc1` (configuration not stated), the displacement was 2.6%. As for `O=C(COc1ccc2ccccc2c1)Nc1cc([N+](=O)[O-])ccc1F`, the displacement is 29.5%. In the case of `CCCOc1cccc(C(=O)Nc2ccc(I)cc2Cl)c1` it was 10.7%. In the case of `NC1=NC(=O)/C(=C\C=C\c2ccccc2)S1` it was 154%; in that of `COc1cc(OC)cc(C(=O)Nc2cccc(-c3nc4ncccc4o3)c2C)c1`, 5.6%. On to `CN1C(=O)/C(=C\c2ccccc2OCCOc2ccc([N+](=O)[O-])cc2)SC1=S`, for which the displacement is 133%. For the compound `O=C(CSc1nc2sc3c(c2c(=O)[nH]1)CCCC3)NCc1ccccn1`, the displacement is -0.6%.

`N#C/C(=C(/O)C(c1ccccc1)c1ccccc1)c1nc2ccccc2s1`: the displacement was found to be -3.6%.

Turning to `O=C(O)c1ccc(CN2CCOCC2)cc1`, the displacement is 13.7%.
